About 5,600 (56%) of roughly 10,000 compounds were called active. The set was probably picked from earlier hits. A selection follows. Values without a mark were called inactive. No stated cut-off is given here; in the data, active means inhibition above about 40%; inactive means the rest.

The target of the test is Protein Mdm4 (Homo sapiens) + E3 ubiquitin-protein ligase Mdm2 (Homo sapiens) (UniProt O15151+Q00987). In words: inhibition of human Mdm2/MdmX pairing – luminescence, single concentration, confirmation (AID 489028). The conditions noted are these: Mdm2-MdmX binding, luminescent assay; at 8 µM; hits give high values.
Chain of Protein Mdm4 (Homo sapiens) + E3 ubiquitin-protein ligase Mdm2 (Homo sapiens) (O15151 whole entry, looked up): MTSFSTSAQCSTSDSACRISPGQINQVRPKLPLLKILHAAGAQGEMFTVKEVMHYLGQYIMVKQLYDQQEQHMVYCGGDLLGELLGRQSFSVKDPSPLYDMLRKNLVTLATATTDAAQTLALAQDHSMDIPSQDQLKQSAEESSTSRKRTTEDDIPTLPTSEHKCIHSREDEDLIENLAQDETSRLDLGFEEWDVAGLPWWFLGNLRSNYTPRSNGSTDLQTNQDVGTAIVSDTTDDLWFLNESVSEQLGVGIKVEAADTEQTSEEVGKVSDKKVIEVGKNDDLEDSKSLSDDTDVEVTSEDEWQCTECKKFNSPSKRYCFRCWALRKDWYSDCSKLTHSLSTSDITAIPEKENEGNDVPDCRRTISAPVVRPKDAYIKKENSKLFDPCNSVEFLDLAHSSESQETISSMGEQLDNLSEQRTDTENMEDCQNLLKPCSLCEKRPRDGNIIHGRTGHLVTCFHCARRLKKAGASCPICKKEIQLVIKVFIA
Chain of Protein Mdm4 (Homo sapiens) + E3 ubiquitin-protein ligase Mdm2 (Homo sapiens) (Q00987 whole entry, looked up): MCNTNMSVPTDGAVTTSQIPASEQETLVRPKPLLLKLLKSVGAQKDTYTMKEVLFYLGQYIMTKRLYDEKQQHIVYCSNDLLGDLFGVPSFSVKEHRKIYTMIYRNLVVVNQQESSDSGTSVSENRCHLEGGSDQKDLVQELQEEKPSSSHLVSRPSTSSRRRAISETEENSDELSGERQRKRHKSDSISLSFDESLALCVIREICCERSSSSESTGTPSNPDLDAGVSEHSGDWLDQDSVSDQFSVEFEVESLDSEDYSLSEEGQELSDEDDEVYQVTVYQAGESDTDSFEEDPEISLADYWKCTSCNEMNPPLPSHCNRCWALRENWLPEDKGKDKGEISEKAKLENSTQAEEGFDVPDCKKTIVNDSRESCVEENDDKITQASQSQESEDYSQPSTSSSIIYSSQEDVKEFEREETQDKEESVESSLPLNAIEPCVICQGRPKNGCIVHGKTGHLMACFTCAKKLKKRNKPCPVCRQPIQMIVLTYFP
Regarding `COc1c(C)c2c(c(O)c1C/C=C(\C)CCC(=O)O)C(=O)OC2`, the inhibition is 80.7% (active).

Turning to `Cc1ccc(OCC(O)CN2CCN(CC(O)COc3ccc(C)cc3Cl)CC2)c(Cl)c1` (centres undefined), the inhibition is 35.6%.

Take `CCCn1nc(C(=O)Nc2ccc3nc(C)sc3c2)c2ccccc2c1=O`: the inhibition was 24.9%.

Regarding `CC(=O)N1CCc2c(sc(NC(=O)CCS(=O)(=O)c3ccccc3)c2C#N)C1`, the inhibition is 45.3% (active).

Turning to `CCN1CCN(c2ccc(S(=O)(=O)N3CCCCC3)cc2NC(=O)Cc2c(Cl)cccc2Cl)CC1`, the inhibition is 30.6%.

Turning to `CCc1nc(C)cn1S(=O)(=O)c1cc([N+](=O)[O-])ccc1Cl`, the inhibition was 50.9% (active).

Turning to `O=C(CC(O)(C(F)(F)F)C(F)(F)F)Nc1ccc(Cl)c(Cl)c1`, the inhibition is 95.7% (active).

With `CC(=O)Nc1ccc(NC(=O)C(C)OC(=O)c2ccccc2C(=O)c2ccc(Cl)c([N+](=O)[O-])c2)cc1` (centres undefined), the inhibition was 84.5% (active).

`COc1cc(N=Cc2c(O)[nH]c3ccccc23)cc(OC)c1OC`: the inhibition is 73.8% (active).

Turning to `CN(Cc1ccccc1)CC(O)COc1ccc(CNCc2cc3ccccc3s2)cc1` (centres undefined), the inhibition is 32.6%.

For the compound `CCCCn1c(-c2cccc(C)c2)nc2cc3[nH]c(=O)c(C(C)C)nc3cc21`, the inhibition is 38%.

For the compound `COc1ccc(OC)c(NC(=O)c2sc3nc(C)cc(C)c3c2N)c1`, the inhibition is 15.5%.

`O=C(/C=C/c1ccccc1)Nc1nnc(SCC(=O)c2ccc3ccccc3c2)s1`: the inhibition was 2.95%.

Turning to `O=C(NC(=O)c1ccccc1N1CCCCC1)Nc1ccc(Br)cc1`, the inhibition was 54.9% (active).

In the case of `CCN(CC)CCC(c1ccc2c(c1)OCO2)c1c(OC)cc(OC)c2c(-c3ccccc3)cc(=O)oc12` (centres undefined), the inhibition was 29.8%.

Regarding `O=S(=O)([N-]c1nc2ccccc2nc1-[n+]1ccc(Cc2ccccc2)cc1)c1ccc(Br)s1`, the inhibition was 60% (active).

As to `NC(N)=Nc1nc(-c2ccccc2)c2cc(Cl)ccc2n1`, the inhibition is 59.5% (active).

With `CC(C)c1cc(C(=O)N/N=C/C(Br)=C/c2ccccc2)n[nH]1`, the inhibition is 35.2%.

Turning to `O=C(c1[nH]ncc1-c1ccc(Cl)cc1)C1CO1` (centres undefined), the inhibition was 45.3% (active).

In the case of `O=C(COc1ccccc1F)Nc1nc(-c2ccccn2)cs1`, the inhibition was 53.6% (active).

For the compound `COc1ccc2sc(-c3ccccc3OC)c(-c3ccc(OCCN4CCCC4)cc3)c2c1`, the inhibition was 5.35%.

As to `Cc1c(NC(=O)CSc2cccc3cccnc23)c(=O)n(-c2ccccc2)n1C`, the inhibition was 10.3%.

As for `CN1CCN(C2Cc3ccc(Cl)cc3Sc3ccc(F)cc32)CC1` (centres undefined), the inhibition was 27.8%.

Regarding `Cc1cccc(NC(=S)NCc2ccc3[nH]c4c(c3c2)CCCC4)c1`, the inhibition was 10.7%.

Consider `OC(CNCC1CCCO1)Cn1c2ccc(Br)cc2c2cc(Br)ccc21` (centres undefined), for which the inhibition is 38%.

`CCOc1ccccc1NC(=O)Cn1nnc(C(=O)NCc2cccs2)c1N`: the inhibition was 52.7% (active).

Consider `O=C(C[C@H]1C/C=C\C[C@@H](NC(=O)OCC2c3ccccc3-c3ccccc32)C(=O)O[C@@H](c2ccccc2)CNC1=O)N[C@H](CO)Cc1ccccc1`, for which the inhibition was 28.4%.

Take `COc1ccc2cc1Oc1ccc(cc1)C[C@H]1c3cc(c(OC)cc3CCN1C)Oc1c(O)c(OC)cc3c1[C@H](C2)N(C)CC3`: the inhibition was 100% (active).

As for `CCCC(=O)Nc1ccc(C(=O)N/N=C/c2ccc[nH]2)cc1`, the inhibition was 6.9%.

For `Fc1ccccc1/C=C1\CCCC2=C1Nc1ncnn1C2c1ccccc1F` (centres undefined), the inhibition was 83% (active).

For `Cc1[nH]nc(-c2ccc(OCc3cnn(-c4ccccc4)c3)cc2O)c1Oc1ccc(Cl)cc1`, the inhibition is 25.5%.

As to `Cc1cccc(NS(=O)(=O)c2ccc(-c3cnc(C4CC4)o3)cc2)c1`, the inhibition is 47% (active).

As for `O=C(Cc1ccc(Cl)c(Cl)c1)Nc1ccc(SC(F)F)cc1`, the inhibition was -2.4%.

As to `O=C(CCCN1C(=O)/C(=C\c2ccccc2)SC1=S)Nc1ccccc1O`, the inhibition is 69.7% (active).

As to `CC(C)Cc1nc(Nc2ccc(S(=O)(=O)N3CCCC3)cc2)c2nnn(Cc3ccccc3)c2n1`, the inhibition is 36.1%.

With `Nc1cccc(-c2cc(-c3ccccc3)nc(-c3cccc(N)c3)n2)c1`, the inhibition was 9.85%.

For the compound `Cc1ccc(-c2cccc([C@H]3[C@@H]4C=CC[C@@H](C)[C@@H]4C(=O)N3Cc3ccccc3)c2)cc1`, the inhibition is -5.3%.

Regarding `NS(=O)(=O)c1ccc(N=Nc2c(O)[nH]c3ccc(Br)cc23)cc1`, the inhibition is 42.6% (active).

For `CC[C@]1(C(=O)OC)[C@H]2C(=O)N(Cc3ccccc3)C(=O)[C@H]2[C@H]2CN=C(SCc3ccccc3)N21`, the inhibition was 70% (active).

For `COc1ccc(C2CC(c3cccs3)=NN2c2nc(C)c(C(C)=O)s2)cc1OC` (centres undefined), the inhibition was 25.1%.

With `COc1ccc(Br)cc1C(=O)NC(=S)Nc1cc(-c2nc3ccccc3[nH]2)ccc1C`, the inhibition is 16.8%.

On to `COc1cccc(-c2sc3ccc(OC)cc3c2-c2ccc(OCCN3CCCCC3)cc2)c1`, for which the inhibition was 49.5% (active).

Take `CCOc1ccc2nc(Cl)c(C3CC(c4ccccc4)=NN3C(=O)c3cccs3)cc2c1` (centres undefined): the inhibition is 5.3%.

For the compound `CCCCN1C(=O)/C(=C/C=C2/C=Cc3ccccc3N2CC)SC1=S`, the inhibition is 22.4%.

As to `CCCCCCC(=O)N(O)C1CC(=O)N(c2ccccc2)C1=O` (centres undefined), the inhibition was 27.3%.

Turning to `COc1ccc(N=Cc2c(O)[nH]c3ccccc23)cc1OC`, the inhibition was 47% (active).

With `COc1ccc(-c2cn[nH]c2-c2ccc(OC)cc2)cc1`, the inhibition is 63% (active).

Turning to `COc1ccc(C(=O)O/N=C(\N)Cc2ccc(Cl)cc2Cl)cc1OC`, the inhibition is 97.6% (active).

For `N#Cc1ccc(C(=O)Nc2nc(-c3cccs3)c(C(=O)C(F)(F)F)s2)cc1`, the inhibition is 86.9% (active).

For `CN(NC(=O)c1ccccc1)c1nc2ccccc2nc1C(F)(F)F`, the inhibition is 51.9% (active).

`CCOC(=O)N1CCN(C(=O)c2ccc(S(=O)(=O)c3ccc(C)cc3)c(NC(C)=O)c2)CC1`: the inhibition is 8.65%.

On to `CCCCC(O)(CCCC)C(=O)NN(C(=O)CCl)c1ccccc1`, for which the inhibition is 57.1% (active).

As to `C[C@@H](NC(=O)OC(C)(C)C)c1nnc(S(=O)(=O)Cc2ccccc2)o1`, the inhibition was 54% (active).

Regarding `Cc1ccc(-c2nn(C(C)(C)C)c3ncnc(N)c23)cc1`, the inhibition was 67% (active).

As for `Cc1cc(C(=O)NC2CCCc3c2cnn3-c2cccc(C)c2C)c(C)o1` (centres undefined), the inhibition is 61.6% (active).

Consider `COc1ccc(-c2cc(C(=O)N(C)Cc3ccc(OC)c(OC)c3OC)c3ccccc3n2)cc1OC`, for which the inhibition is 46.9% (active).

Regarding `C#CCOCCOCCOCCNc1nc(N2CCN(C(=O)CCCCCCCCCCNC(=O)[C@H](CCCCN)n3cc(C)nn3)CC2)nc(N2CCN(C(=O)CCCCCCCCCCNC(=O)[C@H](CO)n3cc(CCCSC)nn3)CC2)n1`, the inhibition is 14%.

`CC(=O)Oc1c(C(=O)c2nnc(C)o2)c(=O)n(Cc2ccccc2)c2ccccc12`: the inhibition is 55% (active).

In the case of `CN(c1ccccc1)S(=O)(=O)c1cc(C(=O)N2CCN(c3ncccn3)CC2)ccc1Cl`, the inhibition is 50.1% (active).

As to `CC(=O)c1ccc(S(=O)(=O)N2CCN(C(=O)/C=C/c3ccc4ccccc4n3)CC2)cc1`, the inhibition was 71.5% (active).

In the case of `Oc1c(CN2CCCC2)cc(COCc2ccccc2)c2cccnc12`, the inhibition is 66% (active).

On to `O=C(CCCN1C(=O)/C(=C/c2cccs2)SC1=S)Nc1ccc(O)cc1`, for which the inhibition is 61.5% (active).

For the compound `COc1cccc(/C=N/Nc2cc(C)nc(-c3ccccc3O)n2)c1O`, the inhibition was 93.8% (active).

For `O=C(NC(Nc1nc2ccc([N+](=O)[O-])cc2s1)(C(F)(F)F)C(F)(F)F)c1ccccc1`, the inhibition was 98.5% (active).

With `Brc1ccc2ncnc(NCc3cccnc3)c2c1`, the inhibition was 68.7% (active).

For the compound `Cc1ccc(NC(=S)NC(NC(=O)Cc2cccc3ccccc23)C(Cl)(Cl)Cl)cc1` (centres undefined), the inhibition is 11.2%.

As to `COc1ccc(CS(=O)/C(Cl)=C(/Cl)C(=O)Nc2ccc(OC)nc2)cc1` (centres undefined), the inhibition is 100% (active).

Regarding `OCCCNc1nccc(-c2cc(Nc3cccc(Cl)c3)ncn2)n1`, the inhibition is 99.8% (active).

As for `CC1(C)Cc2nc3sc4c(SCC(=O)NC(c5ccccc5)c5ccccc5)ncnc4c3cc2CO1`, the inhibition was 2.85%.

Regarding `CCCC[C@@H]1CN=C(N)N1CCc1cc(C(F)(F)F)cc(C(F)(F)F)c1`, the inhibition is 32.2%.

For the compound `Cc1cc(C(=O)COc2ccccc2[N+](=O)[O-])c(C)n1-c1cccc(S(=O)(=O)N2CCOCC2)c1`, the inhibition is 58.5% (active).

Consider `COc1ccc(C(CCN(Cc2ccc(OC)c(OC)c2)C(=O)CCl)c2ccccc2)cc1` (centres undefined), for which the inhibition was 73.3% (active).

As for `CCCC(=O)Nc1nc2ccc(NC(=O)c3cccnc3)cc2s1`, the inhibition is 48.4% (active).

`NC(N)=N/N=C/c1ccc(OCc2ccc(Cl)cc2Cl)cc1`: the inhibition is 99.7% (active).

For `O=C(CCCCCn1c(=S)[nH]c2cc3c(cc2c1=O)OCO3)N1CCN(c2ccc(F)cc2)CC1`, the inhibition is 36.2%.

For `Cc1cc2cc3c(cc2nc1SCC(=O)Nc1c(C)cccc1C)CCC3`, the inhibition was 43.1% (active).

As to `Cc1ccc(C(=O)N/C(=C/c2ccc(-c3cccc([N+](=O)[O-])c3)o2)C(=O)NCCCN(C)C)cc1`, the inhibition is 49.5% (active).

Turning to `COc1cccc(CNC(=O)c2nnn(CC(=O)Nc3cc(Cl)ccc3C)c2N)c1`, the inhibition was 62.3% (active).

Take `CCCC(O)(CCC)C(=O)NN(C(=O)CCl)c1cccc(C)c1`: the inhibition is 58.3% (active).

`Cc1cc(Nc2cc(N3CCN(C)CC3)nc(Sc3ccc(NC(=O)C4CC4)cc3)n2)n[nH]1`: the inhibition was 82% (active).

Turning to `CC(=O)Nc1nc(C)c(-c2csc(Nc3ccc(S(N)(=O)=O)cc3)n2)s1`, the inhibition was 44.5% (active).

As to `COc1cccc(-c2nnc(NC(=O)c3ccc(S(=O)(=O)N(CC(C)C)CC(C)C)cc3)o2)c1`, the inhibition was 52.3% (active).

As for `Cc1ccc(C)c(N2CCN(C(=O)CCCCCn3c(=S)[nH]c4ccc(N5CCOCC5)cc4c3=O)CC2)c1`, the inhibition is 43.1% (active).

Regarding `Cc1ccc2nc(-c3ccc(Br)cc3)cn2c1`, the inhibition is 53.3% (active).

Take `O=C1[C@H]2[C@@H](c3ccc(F)cc3)N3C(=O)N(c4ccc(C(F)(F)F)cc4)C(=O)[C@@]3(Cc3ccccc3)[C@H]2C(=O)N1C1CCCCC1`: the inhibition is 100% (active).

`CC(C)(C)OC(=O)N1CCC(NC(=O)c2[nH]cnc2C(=O)N[C@@H](Cc2ccccc2)C(=O)OCc2ccccc2)CC1`: the inhibition is -8%.

For the compound `COc1ccccc1/C=N\Nc1cc(C)nc(-n2nc(C)cc2C)n1`, the inhibition was 31.1%.

With `COc1ccc(NC(=O)/C(Cl)=C(/Cl)S(=O)Cc2ccc(C)cc2)cn1` (centres undefined), the inhibition was 99.5% (active).

Consider `Cc1cc(C(=O)CCl)c(C)n1CC1COc2ccccc2O1` (centres undefined), for which the inhibition is 15.6%.
